# Assay results reported in PubChem BioAssay (NCATS).
# Records with an inconclusive call do not appear. The source made the active and inactive calls. Calls follow the shape of the dose curve; as a rule, active = well fitted inhibition curve with a large enough effect; inconclusive = small, poorly fitted or top-dose-only effect; inactive = flat fitted curve, though single readings scatter.
# System: CRL-7250
# Test: qHTS assay to identify novel small-molecules to repurpose for Merkel cell carcinoma treatment (AID 1296009); also: nearly all actives have a fitted effect of over 60% in size
# Conditions: MCC and control cell lines, CellTiter-Glo viability, 72 h; at 44.8 µM (top of the series) unless noted
# Method in brief: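 Cells exposed to NPC (8-point) and MIPE (11-point) compound dilutions for 72 hr at 37 degree celsius; viability read by CellTiter-Glo luminescence, normalized to no-cell and DMSO in-plate controls.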
row,SMILES,outcome
1,Cc1ccc(C(C)C)c(O)c1,inactive
2,CCCCOCCOC(=O)c1cccnc1,inactive
3,O=C1NCC2(CCN(CCc3ccccc3)CC2)O1,inactive
4,O=C(O)c1c(O)c(-c2ccccc2)nc2ccccc12,inactive
5,Nc1ncnc2c1ncn2[C@@H]1O[C@H](COP(=O)(O)O)[C@@H](O)[C@H]1O,inactive
6,O=C(C1CCCCC1)N1CC(=O)N2CCCc3ccccc3C2C1 (stereo unspecified),inactive
7,OC[C@H]1O[C@@H]2O[C@H]3[C@H](O)[C@@H](O)[C@@H](O[C@H]4[C@H](O)[C@@H](O)[C@@H](O[C@H]5[C@H](O)[C@@H](O)[C@@H](O[C@H]6[C@H](O)[C@@H](O)[C@@H](O[C@H]7[C@H](O)[C@@H](O)[C@@H](O[C@H]8[C@H](O)[C@@H](O)[C@@H](O[C@H]1[C@H](O)[C@H]2O)O[C@@H]8CO)O[C@@H]7CO)O[C@@H]6CO)O[C@@H]5CO)O[C@@H]4CO)O[C@@H]3CO,inactive
8,CC(=O)CC(c1ccccc1)c1c(O)c2ccccc2oc1=O (stereo unspecified),inactive
9,CC(C)OC(=O)OCOP(=O)(CO[C@H](C)Cn1cnc2c(N)ncnc21)OCOC(=O)OC(C)C,inactive
10,NC(CS)C(=O)O (stereo unspecified),inactive
11,Cc1onc(-c2c(Cl)cccc2Cl)c1C(=O)Cl,inactive
12,CC(C)Cn1cnc2c(N)nc3ccccc3c21,inactive [at 17.4 µM]
13,CC(=O)CC/C=C(\C)CC/C=C(\C)CC/C=C(\C)CCC=C(C)C,inactive
14,Cc1cccc(C)c1NC(=O)CN1CCCCCC1,inactive
15,FC(F)(F)c1ccccc1-n1ccnc1,inactive
16,CC(=O)OCC(=O)[C@@]1(OC(C)=O)[C@@H](C)C[C@H]2[C@@H]3C[C@H](F)C4=CC(=O)C=C[C@]4(C)[C@@]3(F)[C@@H](O)C[C@@]21C,inactive
